PubChem BioAssay AID686978 (National Center for Advancing Translational Sciences (NCATS), 2013)
Out of some 420,000 compounds screened, about 64,000 (15%) were called active. About 27% were inconclusive and are not listed. Calls come from the whole dose curve; as a rule, active = well fitted inhibition curve with a large enough effect; inconclusive = small, poorly fitted or top-dose-only effect; inactive = flat fitted curve, though single readings scatter. Only a sample is shown.

experiment: qHTS for Inhibitors of human tyrosyl-DNA phosphodiesterase 1 (TDP1): qHTS in cells in absence of CPT; settings: DT40 Tdp1-/- hTDP1 cells, no CPT, ATP luminescence, 48 h; activity change, negative = growth inhibition: at 46.2 µM (top of the series); note: nearly all actives have a fitted effect of over 55% in size
Summary of the method: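 Cells were dispensed at 400 per well, compounds added by pin tool, plates incubated ≥48 hr at 37 °C, then CellTiter-Glo added for 30 min at room temperature before luminescence reading. Line: DT40 Tdp1-/- complemented with hTDP1; camptothecin omitted.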
% is set by controls: 0 for no effect and ±100 for the full control effect; potency is the fitted concentration of half-maximal effect.

Structure (SMILES) | activity change, negative = growth inhibition | Potency
COc1cc(NC(=O)c2noc3c2CSc2ccccc2-3)cc(OC)c1OC |  | 8.2 µM (active)
CC(=O)C[C@@H]1OC[C@H](C)N1S(=O)(=O)c1ccc(C)cc1 | 1.6% (inactive) | 
CCn1c(=O)cc(SCC(=O)NCc2ccc3c(c2)OCO3)c2ccccc21 | -1.5% (inactive) | 
CS(=O)(=O)c1ccc2nc(NC(=O)c3ccc(N4CCCC4=O)cc3)sc2c1 | -0.935% (inactive) | 
O=C(NC(c1ccccc1)c1ccccc1)N1CCN(CCO)CC1 | -19% (inactive) | 
CC1(C)OC2CC3C4CCC5=CC(=O)CCC5(C)C4(F)C(O)CC3(C)[C@]2(C(=O)CCl)O1 (stereo partly specified) | -19.2% (inactive) | 
O=C(NCCc1ccccc1)c1c[nH]c2ccc(F)cc2c1=O | -17.7% (inactive) | 
CCOC(=O)N1CCN(Cc2nnc(-c3ccccc3Cl)o2)CC1 | 22.9% (inactive) | 
COc1ccc(NC(=O)N2CCCn3nc(C)cc32)cc1OC | -3.6% (inactive) | 
CCOc1ccc(C(CC(=O)O)n2cnnn2)cc1OC (stereo unspecified) | -2.39% (inactive) | 
C=CC[C@@H](CC(=O)NCCO)C(=O)N[C@H](C)COC(=O)[C@@H](CC=C)CC(=O)OC(C)(C)C | -7.37% (inactive) | 
O=c1c2ccccc2cnn1Cc1n[nH]c(=S)n1-c1ccccc1F | -6.52% (inactive) | 
COc1ccccc1N1CCN(S(=O)(=O)c2ccc(Cl)cc2)CC1 | -14.6% (inactive) | 
Cn1c(N)cc(-c2ccc(F)cc2)c(C#N)c1=O | 8.99% (inactive) | 
CC(C)Cn1c(=O)c2ccccc2n2c(CCC(=O)N3CCN(c4cccc(Cl)c4)CC3)nnc12 |  | 7.31 µM (active)
C=CCn1c(N)c(S(=O)(=O)c2cccs2)c2nc3ccccc3nc21 | -19.6% (inactive) | 
C=CCn1c(CCNC(=O)c2ccccc2F)nnc1SCC(=O)Nc1ccc(OC)cc1 | -22.4% (inactive) | 
COc1cc(NC(=O)CSC(=S)N2CCCC2)c(OC)cc1Cl |  | 14.6 µM (active)
COc1ccc(CC(=O)Nc2ccc(-c3nnc(-c4ccc(C)cc4)o3)cc2)cc1 | -10.4% (inactive) | 
Cc1ccc(CCC(=O)Nc2ncc(Cc3cc(Cl)ccc3Cl)s2)o1 |  | 0.58 µM (active)
C[C@@H](C(=O)N1CCNCC1)n1cc(CCC(=O)O)nn1 | -8.65% (inactive) | 
Cc1ccc(-n2c(SCC(=O)Nc3ncc(Cl)cc3Cl)nc3ccccc32)cc1 |  | 13 µM (active)

Structure (SMILES) | activity change, negative = growth inhibition | Potency
CC1CCCC(NC(=O)c2cc(S(=O)(=O)N3CCCCC3)ccc2Cl)C1C (stereo unspecified) |  | 25.9 µM (active)
C=CCN(CC=C)CCOc1ccccc1[N+](=O)[O-] | -28.7% (inactive) | 
O=C(O)c1ccccc1C(=O)Nc1nc(-c2ccccc2)cs1 | -0.805% (inactive) | 
CN(CCC#N)c1ncnc2scc(-c3ccccc3)c12 |  | 14.6 µM (active)
COc1cc(NC(=O)c2[nH]cnc2C(N)=O)cc(C(=O)Nc2cccc(C(F)(F)F)c2)c1 |  | 18.4 µM (active)
CCOC(=O)c1cc(-c2sc(NC(=O)c3ccccc3)nc2C)n(Cc2ccccc2)n1 |  | 18.4 µM (active)
Cc1nnc(SCCCCSc2nnc(C)c(=O)[nH]2)[nH]c1=O | -4.3% (inactive) | 
O=C(CSc1ccccc1)Nc1ccc(C(=O)Nc2cccc(O)c2)cc1 | -13.8% (inactive) | 
CCOC(=O)CSc1nc2c(c(=O)n(Cc3ccccc3Cl)c(=O)n2C)n1C | -3.48% (inactive) | 
CCN(Cc1ccncc1)C(=O)[C@@H](CO)c1ccccc1 | 2.72% (inactive) | 
CN1C(=O)c2ccc(NC(=O)C3CCCCC3)cc2C1=O | 3.08% (inactive) | 
CCOC(=O)CSc1nnc(NC(=O)C2CC(=O)N(c3ccc(F)cc3)C2)s1 (stereo unspecified) | -11.9% (inactive) | 
CCc1ccc(N(CC(=O)Nc2sc3c(c2C(=O)OC)CCCC3)S(C)(=O)=O)cc1 |  | 23.1 µM (active)
CCn1c2ccccc2c2nnc(SCC(=O)O)nc21 | -19.8% (inactive) | 
Cc1cnc(C(=O)OCC(=O)Nc2ccc(Cl)cc2Cl)cn1 | -15.5% (inactive) | 
Cn1c(CCNS(=O)(=O)c2ccc(F)cc2)nnc1SCc1cccnc1 | -12.9% (inactive) | 
Cc1ccc(S(=O)(=O)NCc2csc(C)n2)c(C)c1 |  | inactive
N#CCSc1nc2ccc(N3CCOCC3)cc2c(=O)n1CCc1ccccc1 |  | 20.6 µM (active)
CC(C)(C)n1nnnc1C(c1ccc2ncccc2c1)N1CCSCC1 (stereo unspecified) | -4.42% (inactive) | 
O=C1C(=O)N(CCN2CCOCC2)C(c2ccccn2)/C1=C(/O)c1ccc(Cl)cc1 (stereo unspecified) | -2.58% (inactive) | 
CCCCc1nccn1CCn1ccnc1CCCC | -3.8% (inactive) | 
O=C(N/N=C/c1ccc2c(c1)OCO2)c1ccc(Cn2cc([N+](=O)[O-])cn2)o1 | -19.9% (inactive) | 

Structure (SMILES) | activity change, negative = growth inhibition | Potency
CC(C)Sc1nc(N)nc2c1ncn2C1OC(CO)C(O)C1O (stereo unspecified) | -19.1% (inactive) | 
COC(=O)[C@]1(C)N[C@H](CN(C)C(=O)c2ccc(C(C)(C)C)cc2)[C@@H]2C(=O)N(C)C(=O)[C@@H]21 | -8.27% (inactive) | 
CN(C)S(=O)(=O)c1ccc(NC(=O)COC(=O)Cn2[nH]c(=O)c3ccccc3c2=O)cc1 | 4.3% (inactive) | 
CC1(C)CC(=O)c2cc(C(=O)NCc3ccccc3)c(=O)[nH]c2C1 | -21.1% (inactive) | 
COC(=O)C1CCN(C(=O)NC2CC(=O)N(c3ccc4c(c3)OCCO4)C2)CC1 (stereo unspecified) | 0.284% (inactive) | 
Cc1ccc(NC(=O)Nc2cccc(C(F)(F)F)c2)nc1 | 3.8% (inactive) | 
Clc1ccc(-c2cc(C3CCNCC3)[nH]n2)c(Cl)c1 |  | 20.6 µM (active)
CCCc1c(C)nc2c(Br)cccc2c1Cl | -2.83% (inactive) | 
CC(=O)c1nn(-c2cccc(C(F)(F)F)c2)c(=O)[nH]c1=O | -14.1% (inactive) | 
CCCc1cc(=O)[nH]c(SCC(=O)c2c(N)n(CC(C)C)c(=O)n(C)c2=O)n1 | -20.6% (inactive) | 
CC1Cc2cc(S(=O)(=O)CCC(=O)Nc3ccc(F)c(Cl)c3)ccc2N1C(=O)C1CC1 (stereo unspecified) |  | 10.3 µM (active)
CC(C)(C)S(=O)(=O)c1ccccc1-c1noc(-c2ccccc2)c1C(N)=O | 4.59% (inactive) | 
Cc1ccc2[nH]cc(CCCN3C(=O)c4ccccc4C3=O)c2c1 | -3.71% (inactive) | 
CC(C)C(=O)Nc1nnc(Sc2ccc(N(C)C)cc2)s1 | -19% (inactive) | 
CCOc1ccc(N/C(N)=N/c2nc(C)c(C)c(=O)[nH]2)cc1 | -1.43% (inactive) | 
CCOc1ccc(NC(=O)N(CC(C)C)CC(C)C)cc1 | -17.9% (inactive) | 
O=C1CCN(C(=O)Nc2ccccc2)N1 | 1.14% (inactive) | 
CCN1CCN(C(=O)C2(NC(=O)Nc3cccc(F)c3)CCCCC2)CC1 | -18.3% (inactive) | 
CN(C)c1ccc(/C=N\S(=O)(=O)c2ccccc2)cc1 | -3.66% (inactive) | 
CCCNC(=O)CN(Cc1ccccc1F)S(=O)(=O)c1ccc(C)cc1 | -16.3% (inactive) | 
CC1CCCCN1S(=O)(=O)CCNC(=O)c1ccccc1 (stereo unspecified) | -11.4% (inactive) | 
CC(=O)NC1CC2CCCC(C1)N2CC(=O)Nc1ccccc1 (stereo unspecified) | 2.41% (inactive) | 
